{"source": "the supplement of paper PMC9950053", "note": "Structures can show the parent of a compound that is named as a salt."}
{"test_system": "Danio rerio larvae (5 dpf)", "assay": "startle (activity period 16 minus period 15, 20-s interval sound) minus DMSO control (percentage points); higher = stronger startle response than DMSO larvae", "settings": "10 µM; exposure time: 3 h pre-incubation + 3 h imaging", "description": "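Wild-type 5 dpf zebrafish larvae (n=48 per drug, 96-well plates, 28.5 °C) were exposed to Tocris FDA-approved library compounds at 10 µM (0.1% DMSO) for 3 h before and 3 h during imaging. Images were taken every 6 s during visual (moving coloured lines) and acoustic stimuli, and larvae were tracked with the DeepLabCut-based Z-LaP Tracker. Each behavioural measure is the treated-group mean minus the DMSO vehicle control mean (n=844), in percentage points. This mapping covers compounds with 4-character plate codes.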"}
{"smiles": "CN1CCC[C@@H]1CCO[C@](C)(c1ccccc1)c1ccc(Cl)cc1", "note": "[Clemastine fumarate]", "startle": -7.64}
{"smiles": "CCOc1cc(CC(=O)N[C@@H](CC(C)C)c2ccccc2N2CCCCC2)ccc1C(=O)O", "note": "[Repaglinide]", "startle": -4.11}
{"smiles": "COc1cccc2c1C(=O)c1c(O)c3c(c(O)c1C2=O)C[C@@](O)(C(=O)CO)C[C@@H]3O[C@H]1C[C@H](N)[C@H](O)[C@H](C)O1", "note": "[Doxorubicin hydrochloride]", "startle": 3.54}
{"smiles": "Nc1nc(Cl)nc2c1ncn2[C@@H]1O[C@H](CO)[C@@H](O)[C@@H]1F", "note": "[Clofarabine]", "startle": 5.12}
{"smiles": "COc1c(C)c2c(c(O)c1C/C=C(\\C)CCC(=O)OCCN1CCOCC1)C(=O)OC2", "note": "[Mycophenolate mofetil]", "startle": 3.22}
{"smiles": "CC(C)CN(C[C@@H](O)[C@H](Cc1ccccc1)NC(=O)O[C@H]1CO[C@H]2OCC[C@H]21)S(=O)(=O)c1ccc(N)cc1", "note": "[Darunavir]", "startle": -0.93}
{"smiles": "CNC(=O)c1ccccc1Sc1ccc2c(/C=C/c3ccccn3)n[nH]c2c1", "note": "[Axitinib]", "startle": -7.2}
{"smiles": "CC(CCc1ccc(O)cc1)NCCc1ccc(O)c(O)c1", "note": "(stereo not given) [Dobutamine hydrochloride]", "startle": -0.893}
{"smiles": "CC(C)c1ccc2oc3nc(N)c(C(=O)O)cc3c(=O)c2c1", "note": "[Amlexanox]", "startle": 2.27}
{"smiles": "Nc1nc(F)nc2c1ncn2[C@@H]1O[C@H](CO)[C@@H](O)[C@@H]1O", "note": "[Fludarabine]", "startle": 4.52}
{"smiles": "C[C@@H](O[C@H]1OCCN(Cc2n[nH]c(=O)[nH]2)[C@H]1c1ccc(F)cc1)c1cc(C(F)(F)F)cc(C(F)(F)F)c1", "note": "[Aprepitant]", "startle": -6.24}
{"smiles": "CC(=O)Oc1ccccc1C(=O)O", "note": "[Aspirin]", "startle": -4}
{"smiles": "Cc1cccc(C)c1OCC(C)N", "note": "(stereo not given) [Mexiletine hydrochloride]", "startle": 0.959}
{"smiles": "O=C(Nc1c(Cl)cncc1Cl)c1ccc(OC(F)F)c(OCC2CC2)c1", "note": "[Roflumilast]", "startle": 3.93}
{"smiles": "O=C(c1ccc(OCCN2CCCCC2)cc1)c1c(-c2ccc(O)cc2)sc2cc(O)ccc12", "note": "[Raloxifene hydrochloride]", "startle": 2.55}
{"smiles": "Nc1cccc2c1CN(C1CCC(=O)NC1=O)C2=O", "note": "(stereo not given) [Lenalidomide]", "startle": -4.19}
{"smiles": "COc1c(C)c2c(c(O)c1C/C=C(\\C)CCC(=O)O)C(=O)OC2", "note": "[Mycophenolic acid]", "startle": 3.04}
{"smiles": "COc1ccc(C[C@@H](C)NC[C@H](O)c2ccc(O)c(NC=O)c2)cc1", "note": "[Arformoterol tartrate]", "startle": -8.08}
{"smiles": "CC(C)c1nc(CN(C)C(=O)N[C@H](C(=O)N[C@@H](Cc2ccccc2)C[C@H](O)[C@H](Cc2ccccc2)NC(=O)OCc2cncs2)C(C)C)cs1", "note": "[Ritonavir]", "startle": 1.44}
{"smiles": "Cn1cnc([N+](=O)[O-])c1Sc1ncnc2[nH]cnc12", "note": "[Azathioprine]", "startle": -0.818}
{"smiles": "CCC(C)(C)C(=O)O[C@H]1C[C@@H](C)C=C2C=C[C@H](C)[C@H](CC[C@@H]3C[C@@H](O)CC(=O)O3)[C@H]21", "note": "[Simvastatin]", "startle": 3.93}
{"smiles": "CC(C)c1nc(N(C)S(C)(=O)=O)nc(-c2ccc(F)cc2)c1/C=C/[C@@H](O)C[C@@H](O)CC(=O)O", "note": "[Rosuvastatin calcium]", "startle": -0.514}
{"smiles": "CN(C)CCC[C@@]1(c2ccc(F)cc2)OCc2cc(C#N)ccc21", "note": "[Escitalopram oxalate]", "startle": -7.28}
{"smiles": "Cc1nc(-c2ccc(OCC(C)C)c(C#N)c2)sc1C(=O)O", "note": "[Febuxostat]", "startle": 3.79}
{"smiles": "Nc1nc(NC2CC2)c2ncn([C@H]3C=C[C@@H](CO)C3)c2n1", "note": "[Abacavir hemisulfate]", "startle": 6.4}
{"smiles": "C[C@H](Cc1cc2c(c(C(N)=O)c1)N(CCCO)CC2)NCCOc1ccccc1OCC(F)(F)F", "note": "[Silodosin]", "startle": 2.61}
{"smiles": "NS(=O)(=O)c1cc(C(=O)O)c(NCc2ccco2)cc1Cl", "note": "[Furosemide]", "startle": -3.94}
{"smiles": "Nc1ccn([C@@H]2O[C@H](CO)[C@@H](O)C2(F)F)c(=O)n1", "note": "[Gemcitabine hydrochloride]", "startle": 2.17}
{"smiles": "CN(CCOc1ccc(NS(C)(=O)=O)cc1)CCc1ccc(NS(C)(=O)=O)cc1", "note": "[Dofetilide]", "startle": 0.253}
{"smiles": "COc1cc2nc(N3CCN(C(=O)C4COc5ccccc5O4)CC3)nc(N)c2cc1OC", "note": "(stereo not given) [Doxazosin mesylate]", "startle": 6.47}
{"smiles": "CC1CNc2c(cccc2S(=O)(=O)N[C@@H](CCCNC(=N)N)C(=O)N2CC[C@@H](C)C[C@@H]2C(=O)O)C1", "note": "(stereo not given in full) [Argatroban]", "startle": 2.82}
{"smiles": "CCOC(=O)[C@H](CCc1ccccc1)N[C@@H](C)C(=O)N1[C@H](C(=O)O)C[C@@H]2CCC[C@@H]21", "note": "[Ramipril]", "startle": -0.503}
{"smiles": "CN1CC2c3ccccc3Oc3ccc(Cl)cc3C2C1", "note": "(stereo not given) [Asenapine maleate]", "startle": -6.16}
{"smiles": "COc1ccc(-c2ccc3cc(C(=O)O)ccc3c2)cc1C12CC3CC(CC(C3)C1)C2", "note": "[Adapalene]", "startle": -0.788}
{"smiles": "COc1ccccc1OCCNCC(O)COc1cccc2[nH]c3ccccc3c12", "note": "(stereo not given) [Carvedilol]", "startle": 3.72}
{"smiles": "COc1ccc(Cl)cc1C(=O)NCCc1ccc(S(=O)(=O)NC(=O)NC2CCCCC2)cc1", "note": "[Glibenclamide]", "startle": 8.34}
{"smiles": "CCCCc1nc(Cl)c(CO)n1Cc1ccc(-c2ccccc2-c2nnn[nH]2)cc1", "note": "[Losartan potassium]", "startle": -0.225}
{"smiles": "OCCN(CCO)c1nc(N2CCCCC2)c2nc(N(CCO)CCO)nc(N3CCCCC3)c2n1", "note": "[Dipyridamole]", "startle": 7.7}
{"smiles": "CC1=Nc2ccc(Cl)cc2S(=O)(=O)N1", "note": "[Diazoxide]", "startle": -4.34}
{"smiles": "CC1(C)O[C@@H]2[C@@H](CO[C@@]3(COS(N)(=O)=O)OC(C)(C)O[C@@H]23)O1", "note": "[Topiramate]", "startle": -0.863}
